NS1 inh – inhibitors of influenza NS1 protein function | hit rate 0.4% among 270,000 | Potency, µM (titrated, usually from 46.1 µM) | AID 2326; note: actives are rising curves; nearly all actives have a fitted effect of over 50% in size
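Growth recovery, yeast-based: influenza A NS1 expressed in S. cerevisiae causes slow growth, and suppressors are detected by OD600. The parent strain without NS1 is used as positive control.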
Pf growth 48h – inhibits P. falciparum growth in the first generation, 48 h | Potency, µM (doses to about 28.7 µM), usual class: inhibitors | P. falciparum luciferase growth in erythrocytes, 48 h | hit rate 5.9% among 310,000 | AID 504832; active = well fitted inhibition curve with a large enough effect; inconclusive = small, poorly fitted or top-dose-only effect, or another doubt; inactive = no such curve, though single readings can be large or run the other way
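Luciferase-expressing parasites in RBCs, 2% Hct / 0.1% parasitemia final; RPMI 1640 + 0.5% Albumax; 37 C, 5% CO2, one generation; luminescence read-out, lower signal = inhibition.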
Pf growth 96h – P. falciparum growth inhibition at 96 hours; P. falciparum luciferase reporter growth, 96 h; Potency, µM (doses to about 28.7 µM), hits mostly inhibitors; hit rate 6.9% among 320,000; AID 504834; active = well fitted inhibition curve with a large enough effect; inconclusive = small, poorly fitted or top-dose-only effect, or another doubt; inactive = no such curve, though single readings can be large or run the other way
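Two-generation exposure (96 h) targets delayed-death phenotype. Reporter parasites carrying integrated firefly luciferase, in red cells at 2% hematocrit and 0.05% parasitemia final, kept at 37 C, 5% CO2; luminescence loss indicates inhibition.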
SARS PLpro yeast – inhibitors of SARS-CoV papain-like protease in yeast. S. cerevisiae expressing SARS-CoV PLpro, growth rescue. hit rate 0.19% among 330,000. Potency, µM (doses to about 32.9 µM), usual class: activators. AID 485353; note: nearly all actives have a fitted effect of over 55% in size
Large screens that a line does not name were inactive. Hits are enriched below; roughly 10% of the tested compounds scored in any of these assays. Unless noted, calls come from the whole dose curve.

Cc1cc([N+](=O)[O-])nn1CC(=O)NCc1ccccc1	none
Nc1cc(Cl)ccc1C(=O)OCC(=O)NCc1cccs1	none (no result: NS1 inh, Pf growth 48h, Pf growth 96h)
CC1CCCCN1c1nc(-c2ccncc2)nc2ccccc12 (stereo not drawn)	Pf growth 48h 8.3µM
O=C(CN1c2cccc3cccc(c23)S1(=O)=O)NCc1ccc2c(c1)OCO2	Pf growth 48h inconclusive, Pf growth 96h inconclusive
CC(C)CN(CCCNC(=O)CN1C(=O)COc2ccc(S(=O)(=O)N3CCCC3)cc21)CC(C)C	Pf growth 48h 11.7µM, Pf growth 96h inconclusive (no result: NS1 inh)
COc1ccc(C2NC(=O)c3ccccc3O2)cc1 (stereo not drawn)	none
Cc1c(C#N)c(SCC(N)=O)nc2c1CCCC2	NS1 inh inconclusive, Pf growth 96h 9.3µM
N=C(N)SCCc1ccccn1	none (no result: Pf growth 48h, Pf growth 96h, SARS PLpro yeast)
COc1ccc(C)cc1NC(=O)c1nn(-c2ccccc2)cc1OC	Pf growth 96h 2.9µM
Cc1ncc(CSc2ccccc2N)c(CO)c1O	none (no result: Pf growth 48h, Pf growth 96h, SARS PLpro yeast)
C#CCOCCOCCOCCNc1nc(N2CCN(C(=O)CCCCCCCCCCNC(=O)[C@H]([C@@H](C)CC)n3cc(CCCCN=C(N)N)nn3)CC2)nc(N2CCN(C(=O)CCCCCCCCCCNC(=O)[C@H]([C@@H](C)CC)n3cc(CCCCN=C(N)N)nn3)CC2)n1	Pf growth 48h 3.7µM, Pf growth 96h 4.15µM (no result: NS1 inh)
CCNC(=S)NNC(=O)c1ccccc1Cl	none
Cc1ccccc1Cn1c(=O)n(CCC(=O)NCc2ccc3c(c2)OCO3)c(=O)c2ccccc21	Pf growth 96h 4.7µM (no result: Pf growth 48h)
CCN(CC)c1ccc(/C=N/NC(=S)NCc2ccc(OC)cc2)cc1	NS1 inh inconclusive, Pf growth 48h inconclusive, Pf growth 96h inconclusive
Cc1cc(OCC(O)CN2CCN(c3ccccn3)CC2)cc(C)c1Cl (stereo not drawn)	Pf growth 96h inconclusive
Cc1ccc(-c2nnc(Sc3nc4ccccc4o3)c3ccccc23)cc1	Pf growth 48h 12µM (no result: NS1 inh)
N=c1nc(N)nc(N)n1-c1ccc(S(N)(=O)=O)cc1	none (no result: Pf growth 48h, Pf growth 96h, SARS PLpro yeast)
Cc1ccc(COC(=O)c2cc(S(=O)(=O)N3CCCCC3)ccc2N2CCOCC2)cc1	Pf growth 48h 9.3µM, Pf growth 96h inconclusive (no result: NS1 inh)
Cc1csc(CNC(=O)C2CCC(=O)N(CCCc3ccccc3)C2)n1 (stereo not drawn)	Pf growth 96h inconclusive
CCCCc1ccc(NC(=O)Cn2c(=O)c(N3CCCCC3)c(N)n(C)c2=O)cc1	none (no result: NS1 inh, Pf growth 48h, Pf growth 96h)
CCOC(=O)N1CCN(C(=O)c2ccc3c(c2)NC(=O)/C(=C/c2ccccc2)S3)CC1	Pf growth 96h 14.7µM
O=C(NCc1ccccn1)c1cccc(S(=O)(=O)Nc2ccccc2Cl)c1	Pf growth 48h inconclusive (no result: NS1 inh)
O=c1c2c(ncn2C2CCCC2)n(Cc2ccccc2)c(=O)n1CCOc1ccccc1	Pf growth 48h 17µM, Pf growth 96h inconclusive
O=C(COc1ccc2c3c(c(=O)oc2c1)CCCC3)NCc1ccccn1	Pf growth 96h inconclusive
CCOc1ccc(S(=O)(=O)NCCC(=O)NCc2ccc(OC)c(OC)c2)cc1	none (no result: NS1 inh)
COc1cc(-c2cc(C(=O)Nc3ccc(O)cc3)c3ccccc3n2)cc(OC)c1OC	Pf growth 48h inconclusive, Pf growth 96h inconclusive
CCc1ccc(NC(=O)NCCN2CCc3ccccc3C2)cc1	Pf growth 96h 2.1µM
COc1ccc(N(CC(=O)NCc2ccc(C)cc2)S(=O)(=O)c2ccccc2[N+](=O)[O-])c(OC)c1	Pf growth 48h inconclusive
CCCCCCOC(=O)CCn1[nH]c(=O)c2ccccc2c1=O	Pf growth 48h inconclusive
Cc1noc(C)c1C(=O)Nc1cc(S(=O)(=O)N2CCCCC2)ccc1N(C)C	Pf growth 48h inconclusive (no result: NS1 inh)
Cc1cc(=O)oc2cc(OCC(=O)N3CC(=O)Nc4ccccc43)c(Cl)cc12	Pf growth 48h 13µM, Pf growth 96h inconclusive (no result: NS1 inh)
O=C(CN1CCSC1=NCc1ccccc1)c1ccc(Cl)cc1	NS1 inh inconclusive, Pf growth 96h inconclusive
Cc1ccccc1NC1=NCC(c2ccc([N+](=O)[O-])cc2)S1 (stereo not drawn)	Pf growth 48h inconclusive (no result: NS1 inh)
Cc1ccc(C(=O)NCc2ccco2)cc1S(=O)(=O)N1CCCC1	Pf growth 48h 12µM
CCNC(=O)NCCNC(=O)c1cc(OCC(F)(F)F)ccc1OCC(F)(F)F	Pf growth 48h 2.9µM
